Compound activity as filed in PubChem.
This is a sample that favours compounds with a hit; in the whole collection about 19% have one here.
DT40 TDP1 CPT: growth inhibition of DT40 Tdp1-/-;hTDP1 cells with camptothecin (screen for TDP1 inhibitors); chicken DT40 Tdp1-/-;hTDP1 cells + 20 nM CPT, ATP luminescence, 48 h; Potency, µM (series often up to 46.2 µM), inactives show at the highest dose activity change, negative = growth inhibition, most hits filed as inhibitors; 12% of 420,000 active; further: potency means the concentration at half of the fitted maximal effect; nearly all actives have a fitted effect of over 55% in size
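Chicken DT40 Tdp1-/- cells stably complemented with human TDP1 were seeded at 400 cells/well in medium containing 20 nM camptothecin, exposed to pin-transferred compounds, and grown at 37 °C for at least 48 hr. Viability was read as ATP luminescence.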
TDP1 block: inhibitors of human tyrosyl-DNA phosphodiesterase TDP1; Potency, µM (top dose mostly 130 µM), inactives show at the highest dose activity change, negative = inhibition, hits mostly inhibitors; Q9NUW8; 0.28% of 350,000 active; recombinant TDP1, AlphaScreen DNA substrate cleavage; AID 485290; further: potency means the concentration at half of the fitted maximal effect; nearly all actives have a fitted effect of over 40% in size
Target sequence (Q9NUW8 whole entry, looked up): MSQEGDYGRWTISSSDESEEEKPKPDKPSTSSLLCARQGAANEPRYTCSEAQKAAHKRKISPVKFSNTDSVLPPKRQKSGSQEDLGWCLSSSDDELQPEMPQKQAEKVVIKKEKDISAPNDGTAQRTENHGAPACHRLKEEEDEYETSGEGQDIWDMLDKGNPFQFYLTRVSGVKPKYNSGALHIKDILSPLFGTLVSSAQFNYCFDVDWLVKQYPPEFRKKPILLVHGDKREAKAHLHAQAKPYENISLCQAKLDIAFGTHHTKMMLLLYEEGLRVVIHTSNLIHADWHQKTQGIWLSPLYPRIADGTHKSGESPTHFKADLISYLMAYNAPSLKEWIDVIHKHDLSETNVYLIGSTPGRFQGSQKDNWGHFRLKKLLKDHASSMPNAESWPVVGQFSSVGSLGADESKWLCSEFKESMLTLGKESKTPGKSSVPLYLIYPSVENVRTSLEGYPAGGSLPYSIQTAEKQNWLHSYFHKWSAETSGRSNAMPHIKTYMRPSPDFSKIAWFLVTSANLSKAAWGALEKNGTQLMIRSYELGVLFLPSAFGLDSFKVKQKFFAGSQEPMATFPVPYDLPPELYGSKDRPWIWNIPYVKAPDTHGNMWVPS
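Recombinant human Tdp1 (E. coli-expressed, 1 nM final) preincubated with compounds 15 min at room temperature, then 5'-biotin/3'-phosphotyrosine-FITC DNA substrate (15 nM final) added for 5 min. AlphaScreen beads (10 ug/ml final) added 10 min; cleavage lowers signal.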
IL-1B inflam inh: inhibitors of inflammasome signaling (IL-1 beta secretion). THP-1 LPS/ATP IL-1B secretion, AlphaLISA, 16 h; stronger effect = lower value. 4.7% of 360,000 active. activity change, % at 57.5 µM; in the data active means activity change below about -50%; inconclusive means mostly about -30% to -49%
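THP-1 cells pretreated 1 hr with compounds (up to 57.5 uM final), then stimulated with LPS (250 ng/mL final) plus ATP (1.25 mM final); secreted IL-1B measured by AlphaLISA after 16 hr, decreased signal indicating inhibition.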
ELG1 DNA repair: ELG1-dependent DNA repair inhibition; HEK293T ELG1-luciferase reporter, luminescence, 16 h; DNA damage induced by 5-fluorouridine; Potency, µM (titrated, usually from 46.1 µM), for the others: at the highest dose activity change, negative = inhibition, most hits filed as inhibitors; 2.3% of 330,000 active; further: potency means the concentration at half of the fitted maximal effect; nearly all actives have a fitted effect of over 55% in size
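5-Fluorouridine DNA damage + compound/DMSO, 2,000 cells/well, 16 h, 37 °C/5% CO2. ONE-Glo, 30 min RT, luminescence. Readout = decrease in reporter signal.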
Giardia kill: Giardia lamblia killing. Giardia lamblia trophozoite viability. activity change, % at 7.66 µM, hits read low. 0.15% of 340,000 active; in the data active means activity change below about -80%; inconclusive means between about -30% and that limit;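 further: parasites exposed to compound for two days anaerobically before the ATP read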
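Media and compound were dispensed first, then trophozoites at 100 cells/well; plates sat 48 hrs at 37 deg C without oxygen before ATP luminescence reagent was added and read after 15-30 min at room temperature.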
DT40 TDP1 no CPT: qHTS for Inhibitors of human tyrosyl-DNA phosphodiesterase 1 (TDP1): qHTS in cells in absence of CPT. DT40 Tdp1-/- hTDP1 cells, no CPT, ATP luminescence, 48 h. Potency, µM (doses to about 46.2 µM), for the others: top-dose activity change, negative = growth inhibition, usual class: inhibitors. 15% of 420,000 active. AID 686978, 2013; further: potency means the concentration at half of the fitted maximal effect; nearly all actives have a fitted effect of over 55% in size
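Stably hTDP1-transfected Tdp1-null chicken DT40 cells were treated with library compounds minus camptothecin and grown for at least 48 hr at 37 °C, after which cellular ATP was quantified by luminescence.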
Starred values were filed as active, the others as inactive; ? = inconclusive; / = not tested or not shown; [ ] = remark or other dose. Unless noted, the call rests on the fitted dose curve; in most records, active means well fitted curve in the direction sought with a large enough effect; inconclusive means small, poorly fitted or top-dose-only effect, or another doubt; inactive means no such curve, though single readings can be large; an effect the other way counts as inactive or inconclusive. On the % scale 0 is the no-effect control and ±100 the full control effect.

SMILES	DT40 TDP1 CPT	TDP1 block	IL-1B inflam inh	ELG1 DNA repair	Giardia kill	DT40 TDP1 no CPT
Cc1ccc(CN2COc3ccc4c(C)cc(=O)oc4c3C2)cc1	/	2.8%	/	/	/	/
Brc1ccc2nc(-c3ccco3)c(CC3CCCCC3)n2c1	?	/	-4.6	/	/	?
Cc1ccc2nc(-c3ccco3)c(CC3CCCCC3)n2c1	13µM*	/	-16.9	/	/	10.3µM*
COc1cccc(CNC(=O)Cn2nc(C)c3sc4ccccc4c3c2=O)c1OC	-12.4%	14.3%	/	/	/	-13.1%
COc1cc(C(=O)Nc2ccc3c(c2)ncn3C)cc(OC)c1OC	4.11µM*	/	82.1	?	-17.6	2.91µM*
Cc1ccc(C)c(COC(=O)c2cc([N+](=O)[O-])ccc2N2CCOCC2)c1	?	0.0%	30.8	?	0.9	?
COc1ccccc1NS(=O)(=O)c1cc([N+](=O)[O-])ccc1N/N=C/c1c[nH]c2ccccc12	?	2.0%	-80.5*	?	3.9	?
CC1CCN(C(=O)c2ccc(S(=O)(=O)NCc3ccco3)cc2)CC1	3.8%	89.1µM*	5.1	-2.4%	-26.2	-15.3%
CCOc1cccc(CC(=O)N2CCc3c([nH]c4ccccc34)C2c2ccc(Cl)cc2)c1OCC (centres undefined)	10.3µM*	5.4%	/	/	/	14.6µM*
NC(=O)c1ccc(NC(=O)CSc2nnc(-c3cccnc3)n2Cc2ccco2)cc1	0.4%	-19.7%	-1.7	3.9%	-13.2	-4.4%
Cc1nn(C)c2c1c(C(F)(F)F)cc(=O)n2CC(=O)N1CCC(C)CC1	?	5.8%	/	/	/	?
COc1cccc(C(=O)NCCCNc2nc3cc(C)cc(C)c3cc2C#N)c1	?	/	0.0	/	/	25.9µM*
Cc1cc(-c2ccc(S(=O)(=O)Nc3ccccc3C)cc2)on1	5.17µM*	0.0%	/	/	/	4.61µM*
COc1cc(OC)cc(-c2cc3nc(C)c(CCC(=O)O)c(C)n3n2)c1	-28.6%	0.0%	28.7	?	8.2	?
Cc1ccc(C(=O)Nc2nc(-c3ccccc3)c(-c3ccccc3)o2)cc1	20.6µM*	10.8%	-9.5	-0.5%	7.5	18.4µM*
Cc1ccc(S(=O)(=O)N2CCN(C(=O)c3ccc4nc[nH]c4c3)CC2)cc1	-29.9%	/	-20.2	6.5%	-27.2	-1.3%
CNC(=S)N1N=C(c2ccc(C)cc2)CC1c1ccc(N(C)C)cc1 (centres undefined)	-22.7%	5.8%	-7.4	?	-12.2	?
COc1ccc(C2C3=C(CC(C)(C)CC3=O)Oc3ncn(CC(C)C)c(=N)c32)cc1 (centres undefined)	?	6.7%	-59.9*	18.9%	24.9	?
O=C(NCCC1CCCCN1S(=O)(=O)c1cccs1)C(=O)NCc1ccccc1 (centres undefined)	14.6µM*	/	0.0	?	-9.3	20.6µM*
C/C=C(\C)C(=O)OC1[C@@H]2C=C3C4CC(=O)OC(c5ccoc5)[C@]4(C)CCC3[C@@](C)(C2=O)C(C(O)C(=O)OC)C1(C)C (some centres undefined)	10.9%	7.3%[56.1 µM]	/	/	/	-3.0%
CC(=O)c1c(N2CCN(C)CC2)[nH]c(-c2ccccc2)nc1=S	?	5.8%	?	2.4%	7.8	16.4µM*
CN(C)/C=N/NC(=O)c1ccccc1	-3.8%	2.9%	11.6	8.4%	4.4	18.9%
COc1cccc(-c2noc(C3CCCN(C(=O)Cc4ccccc4)C3)n2)c1 (centres undefined)	18.4µM*	2.3%	-5.6	?	2.2	18.4µM*
Nc1nc(CN2CCN(c3ccccn3)CC2)nc(Nc2ccc(Cl)cc2)n1	?	5.7%	-22.4	?	8.2	6.51µM*
COc1ccc(N2C(=O)CC2(C#N)c2ccc(OCc3ccccc3)cc2)cc1 (centres undefined)	-9.8%	-1.1%	-11.5	3.5%	4.0	1.3%
